Experimental data from PubChem BioAssay (NCATS).
Records with an inconclusive call do not appear. Active and inactive are the calls of the source. Calls come from the whole dose curve; as a rule, active = well fitted curve in the direction sought with a large enough effect; inconclusive = small, poorly fitted or top-dose-only effect, or another doubt; inactive = no such curve, though single readings can be large; an effect the other way counts as inactive or inconclusive. Where a SMILES comes first, the peptide text is derived from it. [ ]: non-standard residue; d: D form. ξ: configuration not given here. ξPhe(βξ-Me) = CC(c1ccccc1)C(N)C(=O)O; GABA = NCCCC(=O)O

Assays:
[1] = molecular target: Glutathione peroxidase 1 (Homo sapiens) (UniProt P07203); test: Primary qHTS Assay for Inhibitors of Recombinant Selenoprotein Glutathione Peroxidase 1 (GPX1) (AID 1845191); note: nearly all actives have a fitted effect of over 65% in size; for activity, negative = inhibition: % is set by controls: 0 for no effect and ±100 for the full control effect
Chain of Glutathione peroxidase 1 (Homo sapiens) (P07203 whole entry, looked up): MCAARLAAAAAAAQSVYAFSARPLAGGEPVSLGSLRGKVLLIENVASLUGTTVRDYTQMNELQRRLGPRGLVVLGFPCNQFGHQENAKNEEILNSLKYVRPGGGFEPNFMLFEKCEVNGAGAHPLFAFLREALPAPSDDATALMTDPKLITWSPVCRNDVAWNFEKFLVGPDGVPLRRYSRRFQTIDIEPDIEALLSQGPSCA
How it was run: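 GR-coupled readout: NADPH consumption tracked by fluorescence, ex 340/em 450 nm, at t=0 and after 15 min at RT. Final mix 10 nM GPX1, 1 mM GSH, 0.5 mM CHP, 0.5 mM NADPH, 100 nM GR, 0.01% BSA, following 30 min enzyme–compound preincubation.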

[2] = molecular target: Phospholipid hydroperoxide glutathione peroxidase GPX4 (Homo sapiens) (UniProt P36969); test: Primary qHTS Assay for Inhibitors of Recombinant Selenoprotein Glutathione Peroxidase 4 (GPX4) (AID 1845192); note: nearly all actives have a fitted effect of over 65% in size; for activity change, negative = inhibition: series mostly up to about 50 µM; % is set by controls: 0 for no effect and ±100 for the full control effect
Chain of Phospholipid hydroperoxide glutathione peroxidase GPX4 (Homo sapiens) (P36969 whole entry, looked up): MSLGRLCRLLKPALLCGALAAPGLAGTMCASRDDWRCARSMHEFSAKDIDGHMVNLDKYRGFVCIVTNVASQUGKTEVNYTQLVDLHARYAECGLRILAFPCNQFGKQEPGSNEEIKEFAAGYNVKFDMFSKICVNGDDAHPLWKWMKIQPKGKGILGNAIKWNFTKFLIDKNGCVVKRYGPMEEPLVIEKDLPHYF
How it was run: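 Steps: GPX4 plus compound, 30 min RT; add GR/GSH/NADPH master mix; start with cumene hydroperoxide; read 340/450 nm fluorescence at 0 and 15 min. Finals were 200 nM GPX4, 1 mM GSH, 0.5 mM CHP, 0.5 mM NADPH, 100 nM GR.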

[3] = molecular target: Luciferin 4-monooxygenase (Photinus pyralis) (UniProt P08659); test: Primary firefly luciferase (FLuc) qHTS assay for identification of artifact compounds. (AID 1845220); note: nearly all actives have a fitted effect of over 60% in size;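 for activity change, negative = inhibition: series mostly up to about 54 µM; plate controls were DMSO vehicle for no effect and no enzyme for full effect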
How it was run: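 D-luciferin and ATP (10 uM each, final) in Tris acetate buffer pH 7.6 were incubated with compounds for 15 min at room temperature. The reaction was started with 10 nM Photinus pyralis luciferase and luminescence read after 5 min. Percent inhibition was fitted to a 4-parameter Hill equation.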

[4] = Primary fluorescence-based thiol-reactive (MSTI) qHTS assay for identification of artifact compounds. (AID 1845221); note: nearly all actives have a fitted effect of over 65% in size; note: potency is the fitted concentration of half-maximal effect;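 for activity change, negative = thiol reactive: series mostly up to about 54 µM; thiol-reactive compounds lower the probe fluorescence signal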
How it was run: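 In PBS pH 7.4 with 2% DMSO, each compound met 4 uM MSTI for one hour at ambient temperature, shielded from light, before fluorescence detection.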

[5] = tested on: Nanoluciferase (engineered Oplophorus gracilirostris luciferase); test: Primary Nanoluciferase (NLuc) qHTS assay for identification of artifact compounds. (AID 1845222);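 note: series mostly up to about 54 µM; 0% = DMSO and -100% = no enzyme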
How it was run: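 Diluted conditioned medium from NLuc-expressing S16 cells treated with compounds for 15 min at room temperature, then Nano-Glo substrate added; luminescence read after 5 min. Percent inhibition versus no-enzyme and DMSO controls fitted to 4-parameter Hill equation.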

[6] = Primary redox qHTS assay for identification of artifact compounds. (AID 1845223);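 note: 0% = DMSO and 100% = reference compound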
How it was run: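 Redox-cycling detection via DTT (250 uM final) oxidation coupled to Amplex Red (25 uM)/HRP (250 mU/mL) in HBSS. 15 min preincubation plus 30 min after DTT, room temperature. Ex/Em 525/598 nm; 4-parameter Hill fit against DMSO and 10 uM DA3003.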

CC1(C)CC[C@]23CO[C@@]4(CCC5[C@@]6(C)CC[C@H](O[C@@H]7OC[C@H](O[C@@H]8O[C@H](CO)[C@@H](O)[C@H](O)[C@H]8O)[C@H](O)[C@H]7O[C@@H]7O[C@H](CO)[C@@H](O[C@@H]8O[C@H](CO)[C@@H](O)[C@H](O)[C@H]8O)[C@H](O)[C@H]7O)[C@@](C)(CO)C6CC[C@@]5(C)[C@]4(C)C[C@H]2OC2OCC(O)C(O)C2O)C3C1 (stereo not given in full)
inactive: activity, negative = inhibition [1] -19.2% [at 9.52 µM] | activity change, negative = inhibition [2] -5.8% [at 9.73 µM] | activity change, negative = inhibition [3] -1.22% [at 11.6 µM] | activity change, negative = thiol reactive [4] 227% [at 11.5 µM] | activity, negative = inhibition [5] 0% [at 11.6 µM] | redox activity (% of DA3003) [6] 2.43% [at 11.5 µM]

CC1NC(=O)CCCNC(=O)C(Cc2c[nH]c3ccccc23)NC(=O)C(C)NC(=O)C(C(C)C)NC(=O)C(C(C)c2ccccc2)NC(=O)C(C(C)C)NC1=O (stereo not drawn) (cyclo([GABA]AV[ξPhe(βξ-Me)]VAW); configuration not given here)
inactive: Potency [1] | Potency [2] | Potency [3] | Potency [4] | Potency [5] | Potency [6]

COc1ccccc1Oc1ccc(N(Cc2cccnc2)S(=O)(=O)CC(F)(F)F)cc1
inactive: Potency [1] | Potency [2] | Potency [3] | Potency [4] | Potency [5] | Potency [6]

CN[C@H](C(=O)N[C@H](C(=O)N(C)[C@H](/C=C(\C)C(=O)O)C(C)C)C(C)(C)C)C(C)(C)c1ccccc1
inactive: Potency [1] | Potency [2] | Potency [3] | Potency [4] | Potency [5] | Potency [6]

CS(=O)(=O)N(CC(=O)NCC1CC1)c1cc(C(F)(F)F)ccc1Cl
inactive: Potency [1] | Potency [2] | Potency [3] | Potency [4] | Potency [5] | Potency [6]

CC(C)C(C#N)O[C@@H]1O[C@H](CO[C@@H]2O[C@@H](C)[C@H](O)[C@@H](O)[C@H]2O)[C@@H](O)[C@H](O)[C@H]1O (stereo not given in full)
inactive: Potency [1] | Potency [2] | Potency [3] | Potency [4] | Potency [5] | Potency [6]

O=S(=O)(c1ccccc1)c1cnc2c(N3CCNCC3)cccc2c1
inactive: Potency [1] | Potency [2] | Potency [3] | Potency [4] | Potency [5] | Potency [6]

COc1c2cc(c(O)c1OC)-c1cc(ccc1O)CCC(O)CCCC2 (stereo not given)
inactive: Potency [1] | Potency [2] | Potency [3] | Potency [4] | Potency [5] | Potency [6]

C=C1C[C@@]23CCC4[C@@](C)(CCC[C@@]4(C)C(=O)OC)C2CC[C@@H]1C3 (stereo not given in full)
inactive: Potency [1] | Potency [2] | Potency [3] | Potency [4] | Potency [5] | Potency [6]

CC(C)(O[C@@H]1O[C@H](CO)[C@@H](O)[C@H](O)[C@H]1O)C(OC(=O)/C=C\c1ccc(O)cc1)C(=O)OCc1ccc(O[C@@H]2O[C@H](CO)[C@@H](O)[C@H](O)[C@H]2O)cc1 (stereo not given in full)
inactive: Potency [1] | Potency [2] | Potency [3] | Potency [4] | Potency [5] | Potency [6]

Cc1cccc(C)c1OCc1cc(C(=O)N2CCC(c3ccncc3)CC2)no1
inactive: Potency [1] | Potency [2] | Potency [3] | Potency [4] | Potency [5] | Potency [6]

CC1(C)[C@@H](O)CC[C@]2(C)[C@H]3CC=C4[C@@H]5C[C@](C)(C(=O)O)CC[C@]5(C)CC[C@@]4(C)[C@]3(C)CC[C@@H]12
inactive: Potency [1] | Potency [2] | Potency [3] | Potency [4] | Potency [5] | Potency [6]

CC1(C)CC[C@]2(C(=O)O[C@@H]3O[C@H](CO)[C@@H](O)[C@H](O)[C@H]3O)CC[C@]3(C)C(=CCC4[C@@]5(C)CC[C@H](O[C@@H]6O[C@H](C(=O)O)[C@@H](O)[C@H](O[C@@H]7O[C@H](CO)[C@H](O)[C@H](O)[C@H]7O)[C@H]6O)C(C)(C)C5CC[C@]43C)C2C1 (stereo not given in full)
inactive: Potency [1] | Potency [2] | activity change, negative = inhibition [3] -3.44% [at 11.6 µM] | activity change, negative = thiol reactive [4] 172% [at 11.5 µM] | activity, negative = inhibition [5] 3.94% [at 11.6 µM] | redox activity (% of DA3003) [6] 0.97% [at 11.5 µM]

C=C(C(=O)O)[C@H]1C[C@]2(C)[C@@H](O)CC[C@]23O[C@H]1C[C@@H]3C
inactive: Potency [1] | Potency [2] | Potency [3] | Potency [5] | Potency [6]
active: Potency [4] 29.9 µM

C[C@@H]1C(=O)O[C@H](C)[C@H]1CC(=O)[C@](C)(O)[C@H]1CC[C@@]2(O)C3=CC(=O)[C@@H]4C[C@@H](O)[C@@H](O)C[C@]4(C)C3CC[C@]12C (stereo not given in full)
inactive: Potency [1] | Potency [2] | Potency [3] | Potency [4] | Potency [5] | Potency [6]

C=CC(=O)Nc1cccc(CN2C(=O)N(c3c(Cl)c(OC)cc(OC)c3Cl)Cc3cnc(NCCCCN(CC)CC)nc32)c1
inactive: Potency [1] | Potency [2] | Potency [3] | Potency [4] | Potency [5] | Potency [6]

CC1(C)CC[C@]2(C(=O)OC3OC(CO)C(O)C(O)C3O)CC[C@]3(C)C(=CCC4[C@@]5(C)CC[C@H](OC6OC(C(=O)O)C(O)C(OC7OC(CO)C(O)C(O)C7O)C6O)C(C)(C)C5CC[C@]43C)C2C1 (stereo not given in full)
inactive: Potency [1] | Potency [2] | activity change, negative = inhibition [3] 2.81% [at 11.6 µM] | activity change, negative = thiol reactive [4] 338% [at 11.5 µM] | activity, negative = inhibition [5] 2.64% [at 11.6 µM] | redox activity (% of DA3003) [6] 0.227% [at 11.5 µM]

CC1(C)CC[C@]2(C(=O)O)CC[C@]3(C)C(=CCC4[C@@]5(C)CC[C@H](O[C@@H]6O[C@H](CO)[C@@H](O)[C@H](O)[C@H]6O[C@@H]6O[C@H](CO)[C@@H](O)[C@H](O)[C@H]6O)[C@@](C)(CO)C5CC[C@]43C)[C@@H]2C1 (stereo not given in full)
inactive: Potency [1] | Potency [2] | Potency [3] | Potency [4] | Potency [5] | Potency [6]

O=C1Nc2ccccc2C(O)(c2ccccc2)C1O (stereo not given)
inactive: Potency [1] | Potency [2] | Potency [3] | Potency [4] | Potency [5] | Potency [6]

C[C@@H]1O[C@@H](O[C@H]2[C@H](O)[C@@H](O[C@@H]3O[C@H](CO)[C@@H](O)[C@H](O[C@@H]4O[C@H](CO)[C@@H](O)[C@H](O)[C@H]4O)[C@H]3O)[C@H](O[C@H]3CC[C@@]4(C)C(=CC[C@@H]5C4CC[C@@]4(C)C5C[C@@H]5OC6(CC[C@@](C)(CO[C@@H]7O[C@H](CO)[C@@H](O)[C@H](O)[C@H]7O)O6)[C@@H](C)[C@@H]54)C3)O[C@@H]2CO)[C@H](O)[C@H](O)[C@H]1O (stereo not given in full)
inactive: activity, negative = inhibition [1] -7.69% [at 9.52 µM] | activity change, negative = inhibition [2] -8.14% [at 9.73 µM] | activity change, negative = inhibition [3] -3.7% [at 11.6 µM] | activity change, negative = thiol reactive [4] 201% [at 11.5 µM] | activity, negative = inhibition [5] -0.894% [at 11.6 µM] | redox activity (% of DA3003) [6] 7.08% [at 11.5 µM]

CC1(C)C[C@H](O)C[C@@]2(C)OC(=O)C=C12
active: Potency [4] 39.8 µM
inactive: Potency [1] | Potency [2] | Potency [3] | Potency [5] | Potency [6]

CC1(C(=O)O)CCCC2(C)C3CCC4CC3(CCC12)CC4=O (stereo not given)
inactive: Potency [1] | Potency [2] | Potency [3] | Potency [4] | Potency [5] | Potency [6]

C[C@@H]1O[C@@H](O[C@@H]2[C@@H](O)[C@H](O[C@H]3[C@H](O[C@H]4CC[C@@]5(C)C(CC[C@]6(C)C5CC=C5[C@@H]7CC(C)(C)CC[C@]7(C(=O)O[C@@H]7O[C@H](CO)[C@@H](O)[C@H](O)[C@H]7O[C@@H]7O[C@@H](C)[C@H](O[C@@H]8O[C@@H](C)[C@H](O)[C@@H](O)[C@H]8O)[C@@H](O)[C@H]7O)CC[C@]56C)[C@@]4(C)CO)O[C@H](C(=O)O)[C@@H](O)[C@@H]3O)O[C@H](CO)[C@H]2O)[C@H](O)[C@H](O)[C@H]1O (stereo not given in full)
inactive: activity, negative = inhibition [1] -4.58% [at 9.52 µM] | activity change, negative = inhibition [2] 1.11% [at 9.73 µM] | activity change, negative = inhibition [3] -1.57% [at 11.6 µM] | activity change, negative = thiol reactive [4] 155% [at 11.5 µM] | activity, negative = inhibition [5] 0% [at 11.6 µM] | redox activity (% of DA3003) [6] 1.07% [at 11.5 µM]

C[C@@H]1CN(Cc2ccccc2)C[C@H]1c1nc2c(cnn2C2CCOCC2)c(=O)[nH]1
inactive: Potency [1] | Potency [2] | Potency [3] | Potency [4] | Potency [5] | Potency [6]

O=C(CC1C(=O)Nc2ccccc21)OC[C@H]1O[C@@H](OCCc2ccc(O)cc2)[C@H](O)[C@@H](O)[C@@H]1O (stereo not given in full)
active: Potency [4] 9.22 µM
inactive: Potency [1] | Potency [2] | Potency [3] | Potency [5] | Potency [6]

CCN(Cc1cccnc1)C(=O)CN(c1ccc(OC)nc1)S(=O)(=O)c1ccccc1C
inactive: Potency [1] | Potency [2] | Potency [3] | Potency [4] | Potency [5] | Potency [6]

CC1CC(O)C2(OC1=O)OC1C(O)C3C4CCC5CC(OC6OC(CO)C(O)C(O)C6OC6OC(C)C(O)C(O)C6O)CCC5(C)C4CCC3(C)C1C2C (stereo not given)
inactive: Potency [1] | Potency [2] | Potency [3] | Potency [4] | Potency [5] | Potency [6]

CC1(C)C2CC(OC3OC(COC4OCC(O)(CO)C4O)C(O)C(O)C3O)C1(C)CC2O (stereo not given)
inactive: Potency [1] | Potency [2] | Potency [3] | Potency [4] | Potency [5] | Potency [6]

CCCCNc1ccc(-c2ccc(CN3CCOCC3)cn2)c(NC2CCC(O)CC2)c1 (stereo not given)
inactive: Potency [1] | Potency [2] | Potency [3] | Potency [4] | Potency [5] | Potency [6]

CCCCC1CCN(CCCC(=O)c2ccccc2C)CC1
inactive: Potency [1] | Potency [2] | Potency [3] | Potency [4] | Potency [5] | Potency [6]
